# Results from the antibiotic and cytotoxicity screens of Wong et al. (2023).
# In all, about 39,000 compounds went through this assay and about 3,300 (8.5%) were called active. The sample holds actives, similar compounds and a random draw of the others, so the mix is not that of the screen.
# System: HepG2
# Assay: cytotoxicity call (relative viability < 0.9)
# Conditions: 10 µM
row,SMILES,cytotoxicity call
1,C[C@H]1CCCCO[C@H](CN(C)Cc2ccc3c(c2)OCO3)[C@@H](C)CN([C@@H](C)CO)C(=O)c2cc(NS(=O)(=O)c3ccc(Cl)cc3)ccc2O1,inactive
2,CNCCCC12CCC(c3ccccc31)c1ccccc12.Cl,active
3,CN(C)CN1C(=O)c2ccccc2C1=O,inactive
4,O=C(C1=C[C@H](c2csc3ccccc23)C[C@H](OCc2ccc(CO)cc2)O1)N1CCN(Cc2ccc3c(c2)OCO3)CC1,inactive
5,C[C@H]1CN([C@@H](C)CO)C(=O)CCCn2cc(nn2)CO[C@@H]1CN(C)C(=O)Nc1cccc(Oc2ccccn2)c1,inactive
6,Cc1noc(C)c1S(=O)(=O)Nc1ccc2c(c1)CC(=O)N([C@H](C)CO)C[C@H](C)[C@H](CN(C)Cc1ccncc1)O2,inactive
7,O=C(C[C@H]1CC[C@H]2[C@@H](COC[C@@H](O)CN2C(=O)c2cccnc2)O1)NCC1CC1,inactive
8,C[C@@H]1CCCCO[C@@H](CN(C)CC2CCCCC2)[C@H](C)CN([C@H](C)CO)C(=O)c2cc(NS(=O)(=O)c3ccc(Cl)cc3)ccc2O1,active
9,COc1cc(C(=O)N2CCC(N3CCN(C)CC3)CC2)ccc1Nc1ncc2c(n1)N(C)c1ccccc1C(=O)N2C,active
10,Cc1noc(C)c1S(=O)(=O)Nc1cccc2c1O[C@@H](CN(C)S(=O)(=O)c1ccccc1)[C@@H](C)CN([C@@H](C)CO)C2=O,inactive
11,C[C@H](CO)N1C[C@H](C)[C@@H](CN(C)S(=O)(=O)c2cn(C)cn2)Oc2ccc(NS(C)(=O)=O)cc2CC1=O,inactive
12,Cc1ccccc1-c1ccc2c(c1)O[C@H](CN(C)C(=O)Nc1ccc(C(F)(F)F)cc1)[C@H](C)CN([C@H](C)CO)S2(=O)=O,inactive
13,C[C@H](CO)N1C[C@H](C)[C@@H](CN(C)Cc2ccccc2F)Oc2cc(C#CC3CC3)ccc2S1(=O)=O,inactive
14,CC(=O)N1C(=O)N(C(C)=O)[C@@H](O)[C@H]1O,inactive
15,C[C@@H]1CCCCO[C@H](CN(C)C(=O)Cc2ccccc2)[C@@H](C)CN([C@@H](C)CO)C(=O)c2cc(NC(=O)c3ccccc3)ccc2O1,inactive
16,C[C@@H]1CN([C@@H](C)CO)C(=O)c2cccc(NC(=O)Nc3ccc(F)cc3)c2O[C@@H]1CN(C)Cc1ccc(-c2ccccc2)cc1,active
17,O=C(Cc1ccc2c(c1)OCO2)N[C@@H]1CCNC[C@H]1O,inactive
18,Cc1cn2c(=O)c(C(=O)O)cnc2s1,inactive
19,C=CC(C1=CC(=O)C(OC)=CC1=O)c1ccccc1 (stereo unspecified),active
20,CN(C)CC[C@H](CSc1ccccc1)Nc1ccc(S(=O)(=O)NC(=O)c2ccc(N3CCN(Cc4ccccc4-c4ccc(Cl)cc4)CC3)cc2)cc1[N+](=O)[O-],inactive
21,COc1ccc(CN(C)C[C@@H]2OCCCC[C@H](C)Oc3ccc(NC(=O)Nc4ccc(F)cc4)cc3C(=O)N([C@@H](C)CO)C[C@@H]2C)cc1,active

row,SMILES,cytotoxicity call
1,Cc1noc(C)c1S(=O)(=O)Nc1ccc2c(c1)C(=O)N([C@@H](C)CO)C[C@H](C)[C@H](CN(C)C(=O)NC1CCCCC1)O2,inactive
2,Cc1noc(C)c1S(=O)(=O)Nc1ccc2c(c1)C(=O)N([C@@H](C)CO)C[C@@H](C)[C@H](CN(C)S(C)(=O)=O)OCCCC[C@@H](C)O2,inactive
3,COc1cc(C(=O)NCCCN2CCCN(CCCNC(=O)c3cc(OC)c(OC)c(OC)c3)CC2)cc(OC)c1OC,inactive
4,C[C@H]1CCCCO[C@H](CN(C)C(=O)Nc2ccc3c(c2)OCO3)[C@@H](C)CN([C@@H](C)CO)C(=O)c2cc(NC(=O)Nc3cccc4ccccc34)ccc2O1,inactive
5,COc1ccc(CN(C)C[C@H]2OCCCC[C@@H](C)Oc3ccc(NC(=O)NC(C)C)cc3C(=O)N([C@H](C)CO)C[C@@H]2C)cc1,inactive
6,C[C@@H]1CN([C@@H](C)CO)C(=O)c2cc(NC(=O)Cc3ccccc3)ccc2O[C@@H]1CN(C)S(=O)(=O)c1ccccc1,inactive
7,C[C@@H]1CCCCO[C@H](CN(C)C(=O)CCCN(C)C)[C@@H](C)CN([C@H](C)CO)C(=O)c2cc(NC(=O)Nc3ccc(F)cc3)ccc2O1,inactive
8,C[C@H]1CN([C@@H](C)CO)C(=O)c2c(c3ccccc3n2C)-c2ccccc2CO[C@@H]1CN(C)C(=O)c1ccc(F)cc1,inactive
9,O=C(CN1C(=O)COCC1=O)N1CCOCC1,inactive
10,C[C@@H]1CCCCO[C@H](CN(C)S(=O)(=O)c2cccs2)[C@@H](C)CN([C@H](C)CO)C(=O)c2cc(NS(=O)(=O)c3ccc(Cl)cc3)ccc2O1,inactive
11,C[C@@H]1CN([C@H](C)CO)C(=O)c2cc(NC(=O)NC3CCCCC3)ccc2O[C@@H](C)CCCCO[C@H]1CN(C)C(=O)Nc1ccc(C(F)(F)F)cc1,inactive
12,C[C@H]1CCCCO[C@@H](CN(C)C(=O)Nc2cccc3ccccc23)[C@@H](C)CN([C@@H](C)CO)C(=O)c2cc(NS(=O)(=O)c3cccs3)ccc2O1,inactive
13,C[C@H](CO)N1C[C@H](C)[C@@H](CN(C)Cc2ccc(C(=O)Nc3ccccc3N)cc2)Oc2ccc(NC(=O)Cc3cn(C)c4ccccc34)cc2CC1=O,inactive
14,C[C@H]1CN([C@@H](C)CO)C(=O)c2cccc(NS(=O)(=O)c3ccc(F)cc3)c2O[C@@H]1CN(C)Cc1ccncc1,inactive
15,Cc1ccccc1-c1ccc2c(c1)O[C@H](CN(C)C(=O)Nc1ccc(C(F)(F)F)cc1)[C@H](C)CN([C@@H](C)CO)S2(=O)=O,active
16,C[C@@H]1CCCCO[C@@H](CN(C)Cc2ccc(C(F)(F)F)cc2)[C@H](C)CN([C@@H](C)CO)C(=O)c2cc(NC(=O)c3ccccc3)ccc2O1,inactive
17,COc1ccc(S(=O)(=O)N(C)C[C@@H]2OCCCC[C@H](C)Oc3ccc(NS(=O)(=O)c4ccc(Cl)cc4)cc3C(=O)N([C@@H](C)CO)C[C@@H]2C)cc1,active
18,COc1ccc(CNC(=O)c2cc3c(c(-c4cccc(-c5ccc(C#N)cc5)c4)n2)[C@H](CCO)N([S@@](=O)C(C)(C)C)C3)cc1,inactive
19,CCNc1ncnc2c1nnn2C,inactive
20,C[C@@H]1CN([C@H](C)CO)C(=O)c2cc(NC(=O)Cc3ccccc3)ccc2O[C@H]1CN(C)Cc1ccc(-c2ccccc2)cc1,active
21,C[C@@H]1CN([C@@H](C)CO)C(=O)c2cc(NC(=O)NC3CCCCC3)ccc2O[C@@H](C)CCCCO[C@@H]1CN(C)C(=O)Nc1ccccc1,inactive

row,SMILES,cytotoxicity call
1,C[C@H](CO)N1C[C@H](C)[C@H](CN(C)S(=O)(=O)c2cn(C)cn2)Oc2cc(C#Cc3ccccc3)ccc2S1(=O)=O,inactive
2,Cn1nc(CN2CCCC2=O)c2c1CNC2,inactive
3,Cc1nc(N)sc1-c1ccnc(Nc2ccc(N3CCOCC3)cc2)n1,active
4,CC(C)N1C[C@H](C)[C@@H](CN(C)Cc2ccc(Cl)cc2)Oc2c(NC(=O)c3ccncc3)cccc2C1=O,inactive
5,C[C@@H]1CCCCO[C@H](CN(C)Cc2ccc(C(F)(F)F)cc2)[C@H](C)CN([C@H](C)CO)C(=O)c2cc(NC(=O)Nc3ccccc3)ccc2O1,active
6,C[C@@H]1CCCCO[C@@H](CN(C)Cc2ccc(Cl)c(Cl)c2)[C@@H](C)CN([C@H](C)CO)C(=O)c2cc(NC(=O)c3ccccc3)ccc2O1,inactive
7,CC1(C)CCC(CN2CCN(c3ccc(C(=O)NS(=O)(=O)c4ccc(NCC5CCOCC5)c([N+](=O)[O-])c4)c(Oc4cnc5[nH]ccc5c4)c3)CC2)=C(c2ccc(Cl)cc2)C1,inactive
8,NC[C@H]1CCCN(C(=O)Nc2ccc(Oc3ccccc3)cc2)C1,inactive
9,COc1ccc(NC(=O)Nc2ccc3c(c2)C(=O)N([C@@H](C)CO)C[C@@H](C)[C@H](CN(C)C(=O)NC(C)C)OCCCC[C@@H](C)O3)cc1,inactive
10,C[C@H](CO)N1C[C@H](C)[C@H](CN(C)S(=O)(=O)c2ccc(F)cc2)OCCCC[C@H](C)Oc2ccc(NC(=O)c3ccccc3)cc2C1=O,inactive
11,COc1ccc(-c2cnc3c(c2)C(=O)N([C@H](C)CO)C[C@H](C)[C@H](CN(C)C(=O)Cc2cccnc2)O3)cc1,inactive
12,C[C@@H]1CN([C@H](C)CO)C(=O)c2cc(NC(=O)Nc3ccc(C(F)(F)F)cc3)ccc2O[C@@H](C)CCCCO[C@H]1CN(C)S(C)(=O)=O,active
13,C[C@@H]1CN([C@H](C)CO)C(=O)c2cc(C#CCN(C)C)cnc2O[C@@H]1CN(C)C(=O)CCN1CCCCC1,inactive
14,COc1ccccc1C(=O)Nc1ccc2c(c1)C(=O)N(C)[C@@H]1CC[C@H](CC(=O)NCc3ccc(Cl)c(Cl)c3)O[C@H]1CO2,inactive
15,Cc1nc2ccc([N+](=O)[O-])cc2s1,inactive
16,C[C@H]1CN([C@@H](C)CO)C(=O)CCCn2cc(nn2)CO[C@@H]1CN(C)S(=O)(=O)c1ccc(-n2cccn2)cc1,inactive
17,CCc1nc(C(N)=O)c(Nc2ccc(N3CCC(N4CCN(C)CC4)CC3)c(OC)c2)nc1NC1CCOCC1,active
18,C[C@H](CO)N1C[C@H](C)[C@H](CN(C)Cc2ccc(C(=O)O)cc2)Oc2ccc(NS(C)(=O)=O)cc2C1=O,inactive
19,C[N+](C)(C)CC(O)CC(=O)[O-] (stereo unspecified),active
20,C[C@@H]1CCCCO[C@H](CN(C)S(=O)(=O)c2ccc(Cl)cc2)[C@@H](C)CN([C@H](C)CO)C(=O)c2cc(NC(=O)C3CCCCC3)ccc2O1,inactive
21,O=C(Nc1ccc(C(F)(F)F)cc1)Nc1ccc2c(c1)[C@H]1C[C@@H](CC(=O)N3CCc4ccccc4C3)O[C@@H](CO)[C@H]1O2,inactive
